Where “and” joins values, the source holds several entries; their conditions need not be identical. Identical values can stand only once. Where a structure was tested more than once in an assay, its records may differ in their call. Calls of active or inactive are those of the source. The calls were made as follows: active = hit-call score of the fitted dose curve at least 0.9, where 1 is the maximum; inactive = score below 0.9.
read-out: Intercellular Adhesion Molecule 1 (ICAM1), ICAM1 (gene 3383); experiment: BSK_3C_ICAM1: BioMAP Diversity Plus: 3C Assay for Intercellular Adhesion Molecule 1 (ICAM1) Biomarker Activity (AID 2283003); conditions: primary human endothelial cells (HUVEC); actives raise or lower the signal
Description: BSK_3C is a cell-based, multiplexed-readout assay that uses umbilical vein endothelium, a human vascular primary cell, with measurements taken at 24 hours after chemical dosing in a 96-well plate.BSK_3C_ICAM1 is an assay component measured in the BSK_3C assay. It measures ICAM-1 antibody related to regulation of gene expression using ELISA technology.Data from the assay component BSK_3C_ICAM1 was analyzed into 1 assay endpoint. This assay endpoint, BSK_3C_ICAM1, was analyzed with bidirectional fitting relative to DMSO as the negative control and baseline of activity. Using a type of binding reporter, gain or loss-of-signal activity can be used to understand changes in the signaling as they relate to the gene ICAM1. Furthermore, this assay endpoint can be referred to as a primary readout, because this assay has produced multiple assay endpoints where this one serves a signaling function. To generalize the intended target to other relatable targets, this assay endpoint is annotated to the cell adhesion molecules intended target family, where the subfamily is Immunoglobulin CAM.
The levels of cell surface (or secreted, indicated by the prefix "s") biomarker endpoints were measured by ELISA. Overt cytotoxicity to cells in confluent adherent cultures (all systems other than the BT system) was assessed by measuring total protein levels using sulforhodamine B (SRB) staining in parallel cultures at the time of biomarker measurements, indicated as SRB endpoints. For proliferation assays for adherent cell types, individual cell types are cultured at sub-confluence and relative cell numbers quantified by SRB staining at time points optimized for each system (48 h: 3C and CASM3C systems; 72 h: BT and HDF3CGF systems; 96 h: SAg system). SRB was performed by staining cells with 0.1% SRB after fixation with 10% TCA and reading wells at 560 nm.Viability and proliferation of PBMC (T cells) was quantified by Alamar Blue reduction for the SAg and BT systems. For PBMC viability (referred to as PBMC Cytotoxicity within the assay endpoint names), cells were plated (75,000/well in a 96-well plate) and then chemical samples added for 1 h before addition of activators, SEB and TSST-1 (20 ng/mL final concentration each). Cells were incubated for 90 h. Then, Alamar Blue (20 uL/well) (Invitrogen, Cat DAL1100) was added for 6 h, and the plates were read with a fluorescence microplate reader at 546/580 nm (excitation/emission). For PBMC proliferation, cells were plated and activated as above but incubated for only 16 h prior to addition of Alamar Blue. Plates were read after 6 h.

Row | Structure (SMILES) | AC50 | outcome
1 | O=C1C=CC(=O)C=C1 | 20 µM (active) and 28.6 µM (active) | –
2 | CC(C)CCCCCCCOC(=O)c1ccccc1C(=O)OCCCCCCCC(C)C | – | inactive
3 | O=[N+]([O-])C=Cc1ccccc1 | 7.32 µM (active) | –
4 | CC(C)COP(=O)(OCC(C)C)OCC(C)C | – | inactive
5 | O=P1(NCCCl)OCCCN1CCCl (centres undefined) | – | inactive
6 | COCC(=O)N(c1c(C)cccc1C)N1CCOC1=O | – | inactive
7 | CC(C)(C)C(O)C(Oc1ccc(-c2ccccc2)cc1)n1cncn1 (centres undefined) | – | inactive
8 | CCCOC(=O)c1ccccc1C(=O)OCCC | – | inactive
9 | N#CCCCCC#N | – | inactive
10 | CCCC[N+](CCCC)(CCCC)CCCC | – | inactive
11 | O=[N+]([O-])O | – | inactive
12 | COc1ccc(CO)cc1 | – | inactive
13 | Cc1ccc(OP(=O)(Oc2ccc(C)cc2)Oc2ccc(C)cc2)cc1 (tested in a mixture with another compound) | – | inactive
14 | O=C(O)CCCc1ccc(N(CCCl)CCCl)cc1 | 20 µM (active) | inactive
15 | Clc1ccc(-c2ccccc2)cc1 | – | inactive
16 | C=CCN(CC=C)C(=O)C(Cl)Cl | – | inactive
17 | COC(C)(C)CCC[C@H](C)C/C=C/C(C)=C/C(=O)OC(C)C | 30.4 µM (active) | –
18 | c1ccc(Nc2ccc3ccccc3c2)cc1 | 30.6 µM (active) | –
19 | CC(=O)/C=C/c1ccccc1 | – | inactive

Row | Structure (SMILES) | AC50 | outcome
20 | CC(C)(c1cc(Cl)c(O)c(Cl)c1)c1cc(Cl)c(O)c(Cl)c1 | 29.4 µM (active) | –
21 | O=c1c2ccccc2c(=O)c2c1cc(Cl)c1[nH]c3c([nH]c12)c(Cl)cc1c(=O)c2ccccc2c(=O)c13 | – | inactive
22 | O=C(CCl)c1ccccc1 | 7.82 µM (active) | –
23 | O=C1C(Cl)=C(Cl)C(=O)C(Cl)=C1Cl | 25.4 µM (active) | –
24 | Oc1cc(Cl)ccc1Cl | – | inactive
25 | CC(C)CCCCCCCOP(=O)(Oc1ccccc1)Oc1ccccc1 | 20 µM (active) | –
26 | O=[N+]([O-])c1ccc(Cl)cc1 | – | inactive
27 | CNC(=O)Oc1cc(C)c(SC)c(C)c1 | – | inactive
28 | [Cd+2].[Cl-].[Cl-] | – | inactive
29 | CCCCCCCCCCCC#N | – | inactive
30 | CCc1cc(C)cc(CC)c1-c1c(OC(=O)C(C)(C)C)n2n(c1=O)CCOCC2 | – | inactive
31 | C=CC(=O)OCC(CC)CCCC (centres undefined) | – | inactive
32 | CC(C)(C)C(=O)CCl | – | inactive
33 | Oc1ccc(C2(c3ccc(O)cc3)c3ccccc3-c3ccccc32)cc1 | 32.5 µM (active) and 22.6 µM (active) | –
34 | O=S(=O)(c1ccccc1)c1ccccc1 | – | inactive
35 | CCC(C)c1cc([N+](=O)[O-])cc([N+](=O)[O-])c1OC(=O)C=C(C)C (centres undefined) | 30.4 µM (active) | –
36 | CC1(C)[C@H](C(=O)O[C@H](C#N)c2cccc(Oc3ccccc3)c2)[C@@H]1C=C(Br)Br | – | inactive
37 | Nc1ccc(-c2ccc(N)c(N)c2)cc1N | – | inactive
38 | O=c1[nH]c(Cl)c(Cl)cc1Cl | – | inactive

From PubChem BioAssay (EPA / NIEHS)
